Measured values taken from ChEMBL document CHEMBL4513216, “Probing the Open Global Health Chemical Diversity Library for Multistage-Active Starting Points for Next-Generation Antimalarials” (ACS Infect Dis, 2020).
Out of some 68,000 compounds screened, about 2,700 (4%) showed an effect of 50% or more. Many of the other results were omitted from the sample, so strong results are more common in it than they were.

Test system: Plasmodium berghei
Assay: Screen against P. berghei liver stage (PbLuc), transformed with Luciferase, at 2uM
Type: functional, HepG2
Conditions: tested at 2 uM

Row | Structure (SMILES) | INHIBITION
1 | Nc1ncc(-c2ccc(F)cc2)c(C2CCCNC2)n1 (stereo not drawn) | 54.2%
2 | CN(Cc1ccco1)C(=O)Nc1cc(C(F)(F)F)c[nH]c1=O | 19.35%
3 | Cc1ccc(C(=O)N2CCn3cc(CN(C)Cc4ccco4)nc3C2)o1 | -40.76%
4 | COc1cc(C(=O)NS(=O)(=O)c2cccc(C#N)c2)cc(OC)c1C | -15.28%
5 | CCOc1cccnc1C(=O)N1CC=C(c2ccc(O)cc2)CC1 | 7.46%
6 | Cc1noc(C2CCN(Cn3cc(Cl)cn3)CC2)n1 | -16.03%
7 | Cc1nccn1-c1ccc(C(C)Nc2cnn(C)c(=O)c2Cl)cc1 (stereo not drawn) | 39.58%
8 | CN(CC(F)(F)F)C(=O)Cn1cc(NC(=O)C(C)(C)C)cn1 | -48.48%
9 | O=C1[C@@H]2CCN(Cc3ccoc3)C[C@@H]2OCCN1Cc1cccnc1 | -32.67%
10 | CCOCC(=O)N1CCC2(CC1)COC(COCc1ccccn1)C2 (stereo not drawn) | 18.05%
11 | COCCN(CC1CC1)c1nc(CCN)nc2sc(C)c(C)c12 | 13.65%
12 | Cc1cc(CN(C)C2CCCN(Cc3noc(C4CC4)n3)C2)no1 (stereo not drawn) | 28.65%
13 | CS(=O)(=O)NCCN1CCCC1c1ccc(Cl)cc1 (stereo not drawn) | 8.42%
14 | CCOc1ccc(Br)cc1C1CCCN1 (stereo not drawn) | 53.55%
15 | COCCN1CCC(CNC(=O)C2(c3ccccc3)CCC2)C1 (stereo not drawn) | -1.02%
16 | CSc1ccc(C)c(C(=O)N2CCCC(n3cncn3)C2)c1 (stereo not drawn) | -1.88%
17 | O=C1CCSCC(C(=O)N2CCN(C3CCCCC3)CC2)N1 (stereo not drawn) | 51.94%
18 | Cc1cccc(C2(CNC(=O)c3ccnc(N(C)C)c3)CCOCC2)c1 | -3.96%
19 | O=S(=O)(NCC1(O)CCOCC1)c1c(F)cccc1F | 43.15%
20 | CCN1C(=O)CCC12CCCN(CCc1ccccc1)C2 (stereo not drawn) | 56.76%
21 | O=C(NC1CC1)C1=CC2(CCN(CC3CC3)CC2)c2ccccc21 | 11.73%
22 | COc1c(CNCCC(=O)NC2CCCCC2)c(C(C)C)nn1C | 64.16%
23 | CCc1nccn1C1CCCN(C(=O)c2ccnc(C)n2)C1 (stereo not drawn) | 20.53%
24 | O=C(O)CSc1nnc(-c2ccn[nH]2)n1-c1ccccc1C(F)(F)F | -43.98%
25 | CC(=O)c1ccc(S(=O)(=O)NCc2cccnc2N(C)C)cc1 | 4.18%
26 | CCN(CC)CCNC(=O)c1cnc(-c2ccccc2)nc1 | -16.21%

Row | Structure (SMILES) | INHIBITION
27 | Cc1occc1C(=O)N1CCCS1(=O)=O | 29.41%
28 | COc1cc(-c2nc3c([nH]2)CCCNC3=O)ccc1O | -58.91%
29 | COc1ncccc1CNC(=O)c1cc(C)on1 | -18.38%
30 | Cc1cnc(N2CCC3(CC(=O)N(Cc4csc(C)n4)C3)C2)nc1 (stereo not drawn) | 25.43%
31 | CN(C)CC1CSCCCN1C(=O)c1ccc(-n2cccc2)cc1 (stereo not drawn) | 15.49%
32 | C[C@H]1C[C@@H]2CCN(Cc3ccccn3)C[C@H]2O1 | 0.78%
33 | COCCN1CCN(Cc2cnc(C)nc2)CC1 | 17.8%
34 | NC(=O)N1CCCC1COC(=O)c1cc(F)ccc1F (stereo not drawn) | 61.91%
35 | CSCCCN1CCCC1c1noc(C(C)C)n1 (stereo not drawn) | 5.05%
36 | NC(=O)NCC(=O)N1CCC(c2cc(-c3ccccc3Cl)n[nH]2)CC1 | 39.65%
37 | CN1CCC(N(C)C[C@H]2CC[C@@H](Cc3ccc4occc4c3)O2)CC1 | -10.59%
38 | COCC(=O)N1C[C@H]2CN(Cc3csc(C)n3)C(=O)[C@H]2C1 | -6.13%
39 | CN(C)C(=O)CN1CC[C@H]2[C@H]1CCN2c1ncccn1 | 22.18%
40 | O=C(NCC1(O)CCSCC1)c1ccoc1 | 53.61%
41 | Cn1c(CCCNC(=O)Nc2cn[nH]c2)nc2ccccc21 | 29.13%
42 | CN1CCCC(N2CCN(c3nc4ccccn4c3C#N)CC2)C1 (stereo not drawn) | 38.1%
43 | O=C(N[C@@H]1CN(CC2CC2)[C@@H]2CCCO[C@@H]21)c1cscn1 | 17.24%
44 | COc1c(CNC2CCc3ccccc32)c(C(C)C)nn1C (stereo not drawn) | 24.65%
45 | O=C(c1nc(=O)[nH][nH]1)N1CCCCCC1 | 33.9%
46 | O=C(C1CC1)N1CCN2C[C@@H](CO)[C@H](c3ccccc3)[C@H]2C1 | 14.45%
47 | CN(C)C(=O)C1CCC2(CCNCC2)C1 (stereo not drawn) | 26.55%
48 | OC1CCN(c2cnnc3ccccc23)CC1 | -1.81%
49 | O[C@@H]1C[C@@H](c2nc(Cc3ccccc3)no2)N(Cc2ccc(F)cc2)C1 | 30.63%
50 | O=c1cc(CN2CCCC(CCc3c(F)cccc3F)C2)[nH]c(=O)[nH]1 (stereo not drawn) | -21.63%
51 | c1nc(N2CCCC2Cn2cncn2)c2sccc2n1 (stereo not drawn) | -48.41%
52 | Cc1ccccc1C1CCCN1Cc1nc2c(cnn2C)c(=O)[nH]1 (stereo not drawn) | -29.69%

Row | Structure (SMILES) | INHIBITION
53 | Cc1ccsc1C(O)CNS(=O)(=O)Cc1ccc(F)cc1 (stereo not drawn) | -10.98%
54 | CC1Oc2c(cccc2C(=O)N2CCN(CC(C)(C)O)CC2)NC1=O (stereo not drawn) | -34.12%
55 | CC(C)(C)c1cn(C2CCN(C(=O)c3cncnc3)CC2)nn1 | 40.83%
56 | CC(C)OCCN1CCc2cncnc2C1 | 62.51%
57 | COCCN1CCCC(O)(CN2CCN(c3cc(C)ccn3)CC2)C1=O (stereo not drawn) | 17.6%
58 | CCNc1nc2c(s1)C(=O)CN(C(=O)NCc1ccccc1)C2 | 52.01%
59 | CCc1nc(CN(C)C2CCN(CCc3ccncc3)C2)no1 (stereo not drawn) | -11.16%
60 | CC1(C)CC(n2cc3nc(N4CCCC4)[nH]cc-3c2=O)CC(C)(C)N1 | 6.2%
61 | CC(C)c1ccc(CN2C(=O)C3(CCNCC3)Nc3ccccc32)cc1 | 6.72%
62 | COc1ccc(C(=O)C2CCCN(Cc3cc(C)n[nH]3)C2)c(OC)c1 (stereo not drawn) | 15.08%
63 | CSC(C)CCN(Cc1ccccn1)Cc1sccc1C (stereo not drawn) | -22.06%
64 | O=C(c1ccc(NC2CC2)nc1)N1CCCC(n2cccn2)C1 (stereo not drawn) | 54.85%
65 | Cc1ccc(C(=O)N2CCC3(CC2)CN(CCN(C)C)C(=O)O3)c(F)c1 | 57.34%
66 | COc1cccc(CNC(=O)CN2CCCC(Cn3cncn3)C2)c1 (stereo not drawn) | -0.76%
67 | O=C(N1CCCC1)N1CCC(Nc2ccncn2)CC1 | 39.44%
68 | CCCN1CCN(C(=O)c2ccc3ccccc3n2)[C@H]2CS(=O)(=O)C[C@H]21 | 57.21%
69 | CCc1nc(CN2CCCN(c3ncnc4ccsc34)CC2)no1 | 80%
70 | Cc1cccc(C(C(=O)N(C)Cc2ccon2)N(C)C)c1 (stereo not drawn) | -2.69%
71 | O=C(Cc1ccccn1)N1CCC2(CCCN(CC3CCOCC3)C2)C1 (stereo not drawn) | -16.36%
72 | Cc1nn(C)c2c(NCc3ccccn3)nc(C(C)C)nc12 | 72.41%
73 | CC(C)(C)c1nc(CN2CCCC(Cn3cncn3)C2)cs1 (stereo not drawn) | 80.49%
74 | COCC(=O)N1CCC(Oc2cccc(C)c2)CC1 | 58.53%
75 | Cc1nc(CC(C)C)cc(C(=O)N2C[C@@H](N(C)C)[C@H](C(C)C)C2)n1 | 0.55%
76 | CN(C)CC(=O)N1Cc2nc(C(=O)N3CCCN(C)CC3)oc2C1 | 13.25%
77 | Cc1cc(C)nc(N2CCC(NCCSc3nnnn3C)CC2)n1 | -25.72%
78 | CCn1cnnc1CCNC(=O)c1ccc(F)c(Br)c1 | 2.9%

Row | Structure (SMILES) | INHIBITION
79 | O=C(Cc1cccs1)NCC1COCc2c(-c3ccoc3)nnn2C1 (stereo not drawn) | 24.34%
80 | FC(F)(F)CCc1ccnc(NCc2csc(N3CCOCC3)n2)n1 | -17.11%
81 | CCc1cc(NCCN2CCNC2=O)n2nc(C)c(C)c2n1 | -35.07%
82 | Cc1nn(C)c(Cl)c1C1CCCN1CC(=O)NCc1ccco1 (stereo not drawn) | 33.61%
83 | COc1ccc(-c2ccc(C(=O)NS(C)(=O)=O)c(F)c2)c(F)c1 | -27.53%
84 | O=C(Nc1ccccc1)c1ccc2c(c1)C1(CCCCC1)CN2 | -9.98%
85 | CC(C)CNc1nccc(-c2cnc3sc(Cl)cn3c2=O)n1 | -24.85%
86 | O=C(Nc1cn[nH]c1)N1CCN(CCSc2ccccc2)CC1 | -11.24%
87 | O=C(CCN1CCc2ccccc21)N1C[C@@H](O)[C@H](N2CCCC2)C1 | 15.72%
88 | CN1CCCN(C(=O)NCCNc2cnccn2)CC1 | 12.88%
89 | CCOc1nnc(CN2CCC(c3cc4ccccc4[nH]3)CC2)s1 | 38.33%
90 | CN1CCC(N(CCc2ccccc2)C(=O)COCC2CCCO2)CC1 (stereo not drawn) | 42.79%
91 | CCc1nnc(Nc2cccc(C3CCN(C)CC3)n2)s1 | 7.64%
92 | c1csc(CN2C[C@@H](n3cccn3)[C@H]3OCCC[C@H]32)c1 | 51.85%
93 | Cc1[nH]nc(CCC(=O)N2CCOC(CCc3ccccc3)C2)c1C (stereo not drawn) | -18.99%
94 | O=C(CC[C@@H]1CCCN2CCCC[C@H]12)NCCc1cc(O)ncn1 | -20.38%
95 | CCC(C)CNCC1(S(C)(=O)=O)CCOCC1 (stereo not drawn) | 10.03%
96 | O=C(c1cnc(OCC(F)(F)F)c(Cl)c1)N1CCc2ccc(O)cc2C1 | 64.2%
97 | Cc1nnc(SCCNc2cc(C3CC3)ncn2)s1 | 12.17%
98 | CCCNC(=O)Nc1ccn(CCCOC)n1 | -27.36%
99 | CN1CCOC(CNC(=O)COc2ccc(F)cc2F)C1 (stereo not drawn) | -7.88%
100 | CN(C)c1cc(C(=O)NCC2(c3cccc(F)c3)CCOCC2)ccn1 | 15.38%
101 | CCCNC(=O)CCNC(=O)c1ccccc1N1CCOCC1 | -21.71%
102 | Fc1ccc(NCc2ncc[nH]2)cc1Br | 56.21%
103 | COc1nc2c(cc1C(=O)N1C[C@H](N)C[C@H]1C(=O)NC(C)C)CCC2 | 43.8%
